# Screening results: PubChem BioAssay, several laboratories
# This is a sample that favours compounds with a hit; in the whole collection about 1.8% have one here.
# TLR9-MyD88 inh = inhibitors of human TLR9-MyD88 binding | CHO BLA complementation TLR9-MyD88, CCF4 FRET ratio | inhibition, % at 4.98 µM | Q9NR96+Q99836 | AID 504734 | hit rate 0.21% among 340,000;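 active means inhibition above the mean over all tested compounds plus 3 SD, cut at about 21% in these data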;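 further: 0% = DMSO only wells and 100% = clavulanate BLA inhibitor control wells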
# Mcl-1 Bim block = inhibitors of Bim-Mcl-1 interaction, human. AID 1009. Q07820. inhibition, % at 10 µM. Bead-based flow cytometry, Bim peptide-Mcl-1 binding. hit rate 0.1% among 190,000; in the data active means inhibition above about 40%;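 further: 0% = no compound tracer wells and 100% = peptide blocker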
# NOD2 RIPK2 PPI = NOD2-RIPK2 protein interaction inhibition | hit rate 0.38% among 360,000 | CHO BLA complementation NOD2-RIPK2, CCF4 ratio | inhibition, % at 4.98 µM | O43353; in the data active means inhibition above about 21%;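 further: 0% = vehicle only and 100% = reference blocker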
# TLR4 MyD88 comp = blocks binding of human TLR4 to MyD88. HeLa CL3-4 TLR4/MyD88 BLA complementation, FRET ratio. inhibition, % at 8.4 µM. hit rate 0.18% among 200,000. AID 861; in the data active means inhibition above about 25%;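 further: 0% = vehicle and 100% = reference inhibitor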
# Target sequence (O00206 whole entry, looked up): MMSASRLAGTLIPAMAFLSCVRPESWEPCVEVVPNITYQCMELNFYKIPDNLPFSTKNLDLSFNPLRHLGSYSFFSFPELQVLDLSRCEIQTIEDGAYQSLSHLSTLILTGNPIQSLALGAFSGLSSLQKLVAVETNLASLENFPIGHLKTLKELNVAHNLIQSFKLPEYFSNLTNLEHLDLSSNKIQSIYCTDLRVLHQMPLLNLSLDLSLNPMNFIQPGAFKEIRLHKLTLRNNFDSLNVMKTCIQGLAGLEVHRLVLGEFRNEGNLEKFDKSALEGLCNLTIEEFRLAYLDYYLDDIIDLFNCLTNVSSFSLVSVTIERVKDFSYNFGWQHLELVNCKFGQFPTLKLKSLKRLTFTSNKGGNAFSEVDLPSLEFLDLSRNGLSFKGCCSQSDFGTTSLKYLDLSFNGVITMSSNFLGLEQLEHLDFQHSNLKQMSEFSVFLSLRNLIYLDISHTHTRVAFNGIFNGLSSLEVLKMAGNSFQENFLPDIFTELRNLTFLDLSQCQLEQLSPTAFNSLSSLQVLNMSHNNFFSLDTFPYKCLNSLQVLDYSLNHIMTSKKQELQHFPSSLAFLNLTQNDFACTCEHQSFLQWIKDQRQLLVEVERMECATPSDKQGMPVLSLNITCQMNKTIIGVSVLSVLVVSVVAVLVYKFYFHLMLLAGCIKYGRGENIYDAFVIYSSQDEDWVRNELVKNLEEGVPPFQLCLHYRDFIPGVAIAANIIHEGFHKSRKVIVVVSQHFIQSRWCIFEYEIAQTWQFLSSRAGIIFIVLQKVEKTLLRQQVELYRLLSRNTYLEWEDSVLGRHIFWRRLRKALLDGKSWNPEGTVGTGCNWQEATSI
# Target sequence (Q99836 whole entry, looked up): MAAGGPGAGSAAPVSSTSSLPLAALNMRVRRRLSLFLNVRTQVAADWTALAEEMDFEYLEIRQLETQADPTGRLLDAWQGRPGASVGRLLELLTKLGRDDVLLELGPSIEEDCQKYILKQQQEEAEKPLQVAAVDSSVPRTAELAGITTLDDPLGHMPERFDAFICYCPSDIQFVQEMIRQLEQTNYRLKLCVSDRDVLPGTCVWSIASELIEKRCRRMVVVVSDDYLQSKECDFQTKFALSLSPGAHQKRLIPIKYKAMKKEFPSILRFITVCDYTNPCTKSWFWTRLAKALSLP
# Mcl1 Noxa PPI = disrupts binding of human Mcl-1 to Noxa peptide; TR-FRET Mcl-1/Noxa peptide binding, 2 h; inhibition, % at 21.7 µM; hit rate 1.5% among 220,000; Q07820;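 active means compounds that cut the protein-peptide binding signal by more than 50% relative to plate controls in a single-dose test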;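 further: His-tagged Mcl-1 with rhodamine Noxa BH3 peptide and terbium anti-His antibody; 0% = Mcl-1 plus Noxa peptide wells and 100% = peptide-only wells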
# Mcl1 Bid PPI = Mcl-1/Bid interaction inhibition; TR-FRET Mcl-1/Bid-Dy647 peptide binding, 1536-well; inhibition, % at 21.7 µM; hit rate 0.97% among 220,000;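 active means compounds that cut the binding signal by more than half at the single screening dose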;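 further: His-tagged Mcl-1 with europium anti-His antibody binding Bid BH3 peptide; 0% = Mcl-1 plus peptide wells and 100% = peptide-only wells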
# NOD2-RIPK2 conf = NOD2-RIPK2 interaction inhibition confirmed. shares compounds with NOD2 RIPK2 PPI. CHO cells, NOD2-RIPK2 BLA complementation, CCF4 FRET. inhibition, % at 4.98 µM. hit rate 70% among 1,200. AID 624370;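 active means mean inhibition across replicates above a set limit taken from the earlier primary screen, cut at about 21% in these data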;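 further: 0% = DMSO-only wells and the high end = clavulanate BLA-blocked wells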
# NOD2 BLA counter = hits BLA reporter in NOD2-RIPK2 inhibitor counterscreen; inhibition, % at 4.98 µM; CHO BLA reporter, CCF4 FRET ratio; shares compounds with NOD2 RIPK2 PPI; AID 624371; hit rate 57% among 1,200;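 active means mean inhibition above the low-control mean inhibition plus three low-control SD, cut at about 11% in these data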;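 further: 0% = DMSO only wells and 100% = clavulanate high control wells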
# The depositor's hits bear a star; / = no result given; ! = not active in a repeat.
SMILES,TLR9-MyD88 inh,Mcl-1 Bim block,NOD2 RIPK2 PPI,TLR4 MyD88 comp,Mcl1 Noxa PPI,Mcl1 Bid PPI,NOD2-RIPK2 conf,NOD2 BLA counter
COc1ccc2nc3cccc(OC)c3nc2c1,-2.9,2.0,2.2,0.5,21.9,-35.4,/,/
COc1ccc(-n2c(N)c(C(=O)NCc3ccco3)c3nc4ccccc4nc32)cc1OC,1.0,0.0,-6.5,1.8,33.8,45.3,/,/
O=C(CSc1nnc(-c2ccco2)o1)c1ccccc1,-10.1,0.0,-4.8,-3.3,16.9,-11.5,/,/
C=CCC1(O)C(=O)Nc2ccccc21 (stereo not drawn),-2.2,-1.0,-9.7,8.5,1.3,-15.2,/,/
Cc1cccc(C)c1NC(=O)C(c1ccc(C(F)(F)F)cc1)n1c(=O)c(-c2cc3ccccc3[nH]2)nc2ccccc21 (stereo not drawn),/,/,47.3*,/,/,/,45.0*,69.3*
CCCNC(=O)c1nn2cc(Br)cnc2c1Br,9.3,4.0,-3.9,-10.1,8.2,-32.8,/,/
c1ccc(-c2ccc3nncn3c2)cc1,/,/,-0.6,/,/,/,/,/
O=c1c(O)c(-c2ccccc2)oc2cc(O)ccc12,/,/,24.6*,/,/,/,32.1*,29.4*
NNc1nc2ccc(F)cc2s1,6.7,0.0,29.9*,-6.5,19.7,-16.3,-4.6,-4.0
CCCCNC(=O)C1(C)CCCCN1C(=O)c1ccc(OC)c(C(F)(F)F)c1 (stereo not drawn),/,/,5.7,/,/,/,/,/
Cc1ccc(NC(=O)C(OC(=O)c2ccc(O)cc2)c2ccccc2)cc1Cl (stereo not drawn),-6.0,-6.0,34.9*,-15.3,-0.3,-0.1,-9.9,-3.1
O=C(Cc1cccs1)N=Nc1c(O)[nH]c2ccccc12,-2.0,/,-20.4,/,7.8,-52.0,/,/
Fc1ccc(-[n+]2nc(Nc3ccccc3)sc2-c2c(Cl)cccc2Cl)cc1,18.1,/,52.7*,/,/,/,42.1*,15.8*
Cc1cc(-c2ccco2)c(C#N)c2nc3ccccc3n12,4.6,4.0,22.4*,12.0,/,/,17.8,14.8*
C=CCNC1=C(Cl)C(=O)N(c2cccc(Cl)c2Cl)C1=O,5.7,-3.0,21.6*,6.5,8.1,-6.6,8.0,8.0
OC[C@H]1O[C@H](OC[C@H]2OC(O)[C@H](O)[C@@H](O)[C@@H]2O)[C@H](O)[C@@H](O)[C@@H]1O (stereo partly drawn),-6.3,/,-19.2,/,/,/,/,/
Cc1cccc(-n2c(O)c(C=Nc3ccccc3-c3n[nH]c(=S)[nH]c3=O)c3ccccc3c2=O)n1,-6.1,/,-10.9,/,45.3,-19.8,/,/
O=C(CC1Sc2ccccc2NC1=O)NCc1ccc(Cl)cc1 (stereo not drawn),-9.5,-1.0,-2.2,12.7,6.4,-16.5,/,/
COC[C@H]1CCCN1c1ccc2c(c1)O[C@@H](COCc1ccccc1)CN([C@@H](C)c1ccccc1)S2(=O)=O,/,/,-0.1,/,/,/,/,/
O=c1oc2ccccc2cc1-c1nc(-c2cccs2)cs1,19.6,14.0,32.2*,16.9,1.0,7.4,42.8*,50.9*
CC1(c2nnnn2-c2ccc3c(c2)OCCO3)CCC(=O)N1CC1CCCCC1 (stereo not drawn),/,/,-2.7,/,/,/,/,/
CCc1cc(=O)oc2cc3occ(C)c3cc12,5.3,-5.0,-3.2,-3.9,2.7,-62.9,/,/
CC(C)CC1C(=O)N(Cc2cn(CCC3OCCO3)nn2)CCS(=O)(=O)N1Cc1ccc(-c2cccc(N(C)C)c2)cc1 (stereo not drawn),1.2,/,-0.2,/,/,/,/,/
COc1ccc(C(=O)/C=C/C(=O)N(Cc2ccc3c(c2)OCO3)C(C(=O)NC2CCCCC2)c2ccncc2)c(O)c1 (stereo not drawn),-15.0,-5.0,-7.9,2.0,1.5,-35.3,/,/
CC(C)c1cn(C2OC(COC(=O)c3ccccc3)C(OC(=O)c3ccccc3)C2OC(=O)c2ccccc2)c(=O)[nH]c1=O (stereo not drawn),-3.8,/,-6.5,/,/,/,/,/
SMILES,TLR9-MyD88 inh,Mcl-1 Bim block,NOD2 RIPK2 PPI,TLR4 MyD88 comp,Mcl1 Noxa PPI,Mcl1 Bid PPI,NOD2-RIPK2 conf,NOD2 BLA counter
CC(C)c1nnc(NC(=O)CCS(=O)(=O)c2nc(-c3cccs3)cc(C(F)(F)F)n2)s1,17.4,-2.0,40.9*,11.9,9.1,-26.8,11.0,8.8
O=C(NCc1ccccc1)C(C1CC1)n1c(=O)c(-c2cc3ccccc3[nH]2)nc2ccccc21 (stereo not drawn),/,/,45.2*,/,/,/,42.1*,63.9*
COc1ccccc1CNCC(=O)N1CC(=O)Nc2ccccc21,6.6,-2.0,5.9,3.6,29.0,27.5,/,/
CN(C)Cc1c(O)ccc2cc(-c3nc4ccccc4n3C)c(=O)oc12,20.6,/,31.4*,/,/,/,32.6*,57.7*
COc1ccc(C(O)c2cnc(C)n2Cc2ccccc2)cc1 (stereo not drawn),-1.3,/,1.4,/,/,/,/,/
O=c1/c(=C\c2ccc(O)cc2)sc2nc(-c3ccccc3)c(-c3ccccc3)n12,1.1,/,-5.5,/,13.8,-15.9,/,/
Cc1noc(C)c1S(=O)(=O)NCc1ccc(CN(C)C)cc1,1.3,/,-10.3,/,/,/,/,/
COc1ccc(C2C(C(=O)NCCCN3CCOCC3)c3ccccc3C(=O)N2c2ccc(OC)cc2)cc1 (stereo not drawn),1.2,-2.0,23.6*,-12.1,5.0,-34.3,3.7,-2.9
Cc1cc(C(F)(F)F)c2c(N)c(C(=O)NCc3ccc(Cl)cc3)sc2n1,/,/,23.5*,/,/,/,23.1*,21.3*
CN(c1ccccc1)S(=O)(=O)c1ccc(C(=O)NCC(c2ccco2)N2CCCCC2)cc1 (stereo not drawn),8.1,/,24.6*,/,/,/,1.7,-2.4
O=C(NCc1ccccc1)C(c1cc2ccccc2o1)n1c(=O)c(-c2ccccc2)nc2ccccc21 (stereo not drawn),/,/,1.3,/,/,/,/,/
Cc1cccc(C)c1N1CCN(C(c2cc3ccccc3o2)c2nnnn2C(C)(C)C)CC1 (stereo not drawn),/,/,21.4*,/,/,/,-4.2,-5.3
CC(C)(C)NC(=O)C(c1cccc2ccccc12)n1c(=O)c(-c2cc3ccccc3[nH]2)nc2ccccc21 (stereo not drawn),/,/,39.6*,/,/,/,33.6*,61.5*
Cc1ccccc1NC(=O)C1C2CCCCC21 (stereo not drawn),-15.3,/,0.8,/,/,/,/,/
O=c1cc(O)c2sc3nc(C(F)(F)F)c4c(c3c2[nH]1)CCCCC4,-0.8,0.0,0.3,-0.3,14.4,-36.7,/,/
COc1ccc(CN2CCn3ncc(C(=O)Nc4ccccc4)c3C2=O)cc1,-1.4,1.0,22.4*,-4.4,8.2,0.3,-6.5,-3.4
CO/N=C(/CN1CCCCC1)c1ccc(Cl)cc1,-4.3,/,-2.2,/,/,/,/,/
O=C(CCNC(=O)c1ccccc1Cl)Nc1cc(C(F)(F)F)ccc1Cl,16.0,0.0,-6.3,6.0,9.1,10.8,/,/
Cc1ccc(NC(=O)CN2C(=O)NC(C)(C3CC3)C2=O)cc1S(=O)(=O)N1CCCCC1 (stereo not drawn),3.8,/,0.4,/,/,/,/,/
CCOC(=O)C1(C)CCN1C(=O)/C=C/c1ccccc1 (stereo not drawn),/,/,20.9*,/,/,/,1.6,-1.5
CCCCn1c(=O)[nH]c(=O)c2c1nc(Cn1ncc(Cl)c(Cl)c1=O)n2CCC,16.1,/,40.4*,/,/,/,55.4*,12.6*
Cc1ccc(NC(=O)CCNC(=O)c2ccc(Br)cc2)nc1,2.5,/,4.7,/,/,/,/,/
